Laboratory results: the supplement of paper PMC6555819

Assays:
Test in all cases: PBM binding z-score (relative to random genomic background probes); higher = stronger binding; sequences stand for … in GC…GCGATTGACAGCGTAGAATGAAGG
[1] = tested on: RARb homodimer (NR concentration 270 nM)
In short: (§1)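 Ligand-free nuclear receptor dimers were bound for 1 h to custom Agilent 4×180K protein-binding microarrays. Detection used antibodies against each partner (one per run). Binding z-scores rest on regression-normalized fluorescence, with random background probes as the reference.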

[2] = tested on: RARg:RXRa (NR concentration 270 nM, RXRa partner concentration 90 nM)
In short: as §1

[3] = tested on: RARg homodimer (NR concentration 270 nM)
In short: as §1

[4] = tested on: RXRa DBDmut IVT, anti-RXR (DBD mutation: RXRa K156A/R161A, NR concentration 90 nM)
In short: as §1

[5] = tested on: RXRa homodimer (NR concentration 180 nM)
In short: as §1

[6] = tested on: THRa:RXRa (NR concentration 90 nM, RXRa partner concentration 90 nM)
In short: as §1

[7] = tested on: THRa homodimer (NR concentration 90 nM)
In short: as §1

[8] = tested on: VDR homodimer (NR concentration 270 nM)
In short: as §1

Sequence | PBM binding z-score [1] | PBM binding z-score [2] | PBM binding z-score [3] | PBM binding z-score [4] | PBM binding z-score [5] | PBM binding z-score [6] | PBM binding z-score [7] | PBM binding z-score [8]
GGAACGAGGGCAAGTTGATAGAAGAGTTTGATGG | 1.5 | 1.55 | 2.06 | 2.22 | 0.775 | 1.2 | 0.164 | 1.7
GGAACGAGGGCATTCGAGTTGATAGCGTGGCGAT | 0.509 | 0.892 | 1.16 | 3 | 0.583 | 3.13 | -0.46 | 3.6
ACTATTAGTTGACTTAGGACAACCGATACGACGC | 0.766 | 0.732 | 1.04 | 0.853 | 0.557 | 2.12 | 1.88 | 0.342
ATCGAAAGGTCGGCGAGGTGAGTATACACCGTTT | 2.95 | 3.69 | 3.91 | 0.785 | 3.86 | 3.29 | 0.709 | 0.535
CGAACGAGGGCATGAGTTGATCGCAAATGCCGAT | 0.684 | 1.04 | 1.28 | 2.51 | 0.767 | 1.04 | -0.361 | 1.79
CGAACTAGGTCATCTAGGACAGTGAATACATTGA | 2.74 | 4.13 | 4.96 | 2.2 | 2.99 | 3.3 | 1.49 | 1.48
CGAACTAGGTGAGAACAGGACAGTGAAGGATGAT | 0.34 | 0.567 | 0.579 | 0.0565 | 0.458 | 1.21 | 0.0768 | 0.286
AATACAGGGTCACTAGGCCAGAATAGGTACGAAT | 3.3 | 5.17 | 4.76 | 2.85 | 5.58 | 3.41 | 1.4 | 2.52
CCTCCGAGGACAGAAGGTCAGAGCTGTCCGCTTT | 3.67 | 3.52 | 3.34 | 0.589 | 2.37 | 2.76 | 1.17 | 0.494
CGAACTAGGTCATCCAGGACAATGAATACATTGA | 2.68 | 3.81 | 4.59 | 2.36 | 2.73 | 3.81 | 2.22 | 2.27
TCTGCTAGGTCAGCTGGTCAGCTAACGAGCTGCC | 2.62 | 3.42 | 4.27 | 0.17 | 1.51 | 1.8 | -0.216 | -1.3
ATCTCTAGGTAACAAGTTCAGTGAGAGAGAGGAC | 1.86 | 1.4 | 1.54 | 0.761 | 0.903 | 1.49 | 0.878 | 2.81
TCCAGTAGGTTAGGGGCATTCAGAATGGCGTCGA | 0.983 | 0.561 | 0.313 | 1.16 | 1.06 | 0.915 | 0.179 | 0.877
TCGTGTAGATCAGCAGGTTAAGAAAGCTGGCCAA | -0.0746 | -0.298 | -0.396 | 0.345 | -0.115 | 0.0652 | -0.429 | -0.282
